# The list is not random: actives were taken first. Their share in the collection is about 2.8%.
# HEK293 viab: reduces viability of HEK-293 SNCA reporter cells. Potency, µM (doses to about 57.1 µM), without a hit: at the highest dose activity change, negative = cytotoxicity, usual class: cytotoxic. AID 1671193. HEK-293-SNCA-luc viability, GF-AFC fluorescence, 24 h. 0.12% of 150,000 active;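 note: potency is the fitted concentration of half-maximal effect; 0% = DMSO-treated cells and -100% = medium-only wells without cells; nearly all actives have a fitted effect of over 30% in size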
#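 HEK-293-SNCA-luc cells (1500/well) plated 24 h, then exposed 24 h to a dilution series; GF-AFC added 30 min at 37C, fluorescence 405/540 nm; normalised to medium-only and DMSO wells, Hill fit.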
# KDM5B inhibitor: inhibitors of human KDM5B histone demethylase | AID 1347165 | Potency, µM (highest dose often 57.7 µM), actives largely listed as inhibitors | 2.6% of 220,000 active | KDM5B demethylase, FDH-coupled NADH fluorescence (FDH is formaldehyde dehydrogenase) | Q9UGL1; note: potency is the fitted concentration of half-maximal effect; 0% is about no effect; nearly all actives have a fitted effect of over 70% in size
#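 Here, H3K4me3 peptide (12.5 µM in substrate mix) is demethylated by KDM5BΔAP, 200 nM final, after 10 min compound exposure. Formaldehyde product is coupled through FDH (0.25 U/mL in mix) to NADH fluorescence; 30-min ΔRFU feeds dose-response curves.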
# SNCA expr inhib: reduces expression of the alpha-synuclein gene; HEK-293 SNCA-luciferase knock-in, luminescence, 24 h; AID 1671194; Potency, µM (top dose mostly 57.2 µM), inactives show top-dose activity change, negative = inhibition, hits mostly inhibitors; 0.17% of 140,000 active;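 note: potency is the fitted concentration of half-maximal effect; plate controls were DMSO cells for no effect and cell-free wells for full effect; nearly all actives have a fitted effect of over 45% in size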
# IP6K1 inhibitor: IP6K1 kinase inhibition | Q92551 | IP6K1 kinase, ADP-Glo luminescence, 2 h; active compounds read low | activity change, % (series mostly up to about 58 µM) | 0.81% of 140,000 active | AID 1645851; in the data active = activity change below about -25%; note: % is set by controls: 0 for no effect and ±100 for the full control effect
# Target sequence (Q92551 whole entry, looked up): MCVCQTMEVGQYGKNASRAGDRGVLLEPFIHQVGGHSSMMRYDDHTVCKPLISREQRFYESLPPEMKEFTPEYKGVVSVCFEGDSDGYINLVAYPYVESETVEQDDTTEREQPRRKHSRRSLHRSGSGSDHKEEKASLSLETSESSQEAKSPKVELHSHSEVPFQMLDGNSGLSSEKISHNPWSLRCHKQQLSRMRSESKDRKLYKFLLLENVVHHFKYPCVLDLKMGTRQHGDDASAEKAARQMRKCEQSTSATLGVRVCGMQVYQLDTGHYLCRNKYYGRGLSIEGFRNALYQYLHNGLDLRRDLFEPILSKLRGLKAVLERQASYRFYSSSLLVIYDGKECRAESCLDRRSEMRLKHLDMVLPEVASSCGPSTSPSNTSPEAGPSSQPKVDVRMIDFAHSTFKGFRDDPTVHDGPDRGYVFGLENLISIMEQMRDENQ
#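 ADP-Glo luminescence measures ADP made by human IP6K1 during a 2 h RT reaction with ATP/IP6 (mix at 1.3 mM/130 uM); top library doses 57.5 and 19.1 uM final.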
# IP6K1 inh cnf: human IP6K1 inhibition, confirmatory; AID 1645852; shares compounds with IP6K1 inhibitor; Potency, µM (titrated, usually from 49 µM), for the others: at the highest dose activity change, negative = inhibition, actives largely listed as inhibitors; 13% of 1,200 active; recombinant IP6K1 kinase, ADP-Glo luminescence, 2 h; note: potency is the fitted concentration of half-maximal effect; % is set by controls: 0 for no effect and ±100 for the full control effect; nearly all actives have a fitted effect of over 65% in size
# * = called active by the depositor; i = inactive; ? = inconclusive; / = no result given; ! = a repeat was not active; [ ] = dose if it differs, or a comment. Unless noted, calls come from the whole dose curve; as a rule, active = well fitted curve in the direction sought with a large enough effect; inconclusive = small, poorly fitted or top-dose-only effect, or another doubt; inactive = no such curve, though single readings can be large; an effect the other way counts as inactive or inconclusive.
SMILES,HEK293 viab,KDM5B inhibitor,SNCA expr inhib,IP6K1 inhibitor,IP6K1 inh cnf
CCCC(=O)OCOC(=O)C1=C(C)NC(C)=C(C(=O)OC)C1c1cccc(Cl)c1Cl (centres undefined),11.6%[23.9 µM],/,-21.8%[25.6 µM],6.9,-6.5%
Cc1ccc(-c2cnc(SCC(=O)Nc3ccc(Br)cc3)o2)cc1C,/,i,/,/,/
N#CCC(C1CCCC1)n1cc(-c2ncnc3[nH]ccc23)cn1 (centres undefined),-9.8%,/,/,-9.0,-23.3%
O=C(NCCCc1ccccc1)C1CCN(Cc2ccccc2-c2cccnc2)CC1,-2.6%,/,5.1%,4.3,/
O=C(O)c1cccc(CN2C(=O)/C(=C(\c3ccccc3)c3ccc(Cl)cc3)c3ccccc32)c1,-24.8%,/,/,-25.9*,20.6µM*
Cc1cc(=O)n(CC(=O)Nc2ccc(C)c(F)c2)c(N2CCc3ccccc3C2)n1,?,?,?,0.5,/
NC(=O)Cc1c[nH]c2ncc(-c3ccccc3F)cc12,6.9%[87.6 µM],35.5µM*,4.3%[87.6 µM],-38.3*,?
Cn1ncc2c(C(=O)NCc3cccc(Cl)c3)cc(-c3ccc(Cl)cc3Cl)nc21,20.4%,/,-11.5%,11.8,/
CCc1cccc(CC)c1N(COC)C(=O)Cn1c(C)nc2ccccc21,-25.9%,?,?,-33.0*,13.3%
O=C(CSc1nc2cc3ccccc3cc2[nH]1)Nc1cccc(C(F)(F)F)c1,-12.9%,i[11.5 µM],59.9%,-29.9*,-14.9%
COc1ccc(Cc2nc3nccc(-c4cccs4)n3n2)cc1,1.2%,i,61.4%,4.4,/
CNC(=O)c1cccc(-c2cnc3[nH]cc(CC(=O)N(C)c4ccccc4)c3c2)c1,?,i,-0.8%[87.6 µM],-28.9*,?
Cc1c(C(=O)Nc2cccc(C(F)(F)F)c2)sc2nc[nH]c(=O)c12,-11.7%,?,53.0%,-32.4*,?
CN[C@@H](CC(C)C)c1nc(-c2cccnn2)no1,-8.3%,i,-15.4%,-8.6,/
Cc1cn2nc(C(=O)NC3CCCCCC3)cc2c(N2CCSCC2)n1,-1.4%,?,-25.2%,-6.0,/
CCCN(CCC)CCNC(=O)c1cc2c(=O)oc3ccc(C)cc3c2s1,17.2%,?,-16.2%,-25.3*,-4.0%
O=c1cc(N2CCOCC2)oc2c(Nc3ccccn3)nccc12,5.5%[87.6 µM],?,-2.2%[87.6 µM],-3.9,/
COc1ccccc1-c1ccc(C(=O)N2CCCC[C@H](N(C)C)C2)cc1,?,?,-7.8%,-31.1*,21.0%
COCCn1cc(C(=O)NC2CCCc3c2[nH]c2ccccc32)c2ccccc2c1=O (centres undefined),3.9%,?,?,4.4,/
O=C(c1ccc(F)cc1)N1CCN(c2nccc(Nc3ccccc3F)n2)CC1,2.1%,/,-1.3%,19.0,/
Cc1ccc([S+](=O)([O-])N2CCCC(N3C(=O)c4c(c(C)nn4-c4ccccc4)C3C(C)C)C2)cc1 (centres undefined),/,/,/,11.2,/
O=C(Oc1ccccc1F)c1nc(SCc2ccc(F)cc2)ncc1Cl,7.1%,i,18.7%,-37.9*,-1.2%
COc1ccc(CN2CCNc3cnc(OCc4cccnc4)cc3C2)cc1O,-8.0%[87.6 µM],i,-14.7%[87.6 µM],-29.0*,-2.9%
CC(C)C(=O)N/N=C/c1ccco1,/,i,/,/,/
CCCNC(=O)C1(CCO)CCN(c2ncccn2)C1 (centres undefined),10.0%,?,47.3%,1.8,/
SMILES,HEK293 viab,KDM5B inhibitor,SNCA expr inhib,IP6K1 inhibitor,IP6K1 inh cnf
CCCCCCCC(=O)[O-].CCCCCCCC(=O)[O-].[Zn+2],-23.8%[23.9 µM],/,-51.6%[25.6 µM],-35.8*,?
COc1ccc(NC(=O)c2ccc(-c3nnc4ccc(NC(=O)C5CCC5)cn34)cc2)cc1,-5.0%,?,28.5%,-0.9,/
O=C(NCCc1ccc(F)cc1)C(=O)NCC(c1cccs1)S(=O)(=O)c1ccccc1 (centres undefined),-17.0%,i,21.5%,-30.0*,-3.2%
O=C(O)c1cc(O)c2cccc(O)c2c1O[C@@H]1O[C@H](CO)[C@@H](O)[C@H](O)[C@H]1O,-4.1%,/,/,-37.0*,?
Clc1cccc(-c2ccc(CN3CCN(C4CCNC4)CC3)o2)c1 (centres undefined),1.2%,?,43.2%,-27.8*,-24.0%
CCCCCCCCOc1ccccc1C(=O)Nc1ccc(C(=O)OCC[N+](C)(CC)CC)cc1,?,/,8.9%[25.6 µM],-37.3*,?
CC(=O)Nc1ccc(-n2c(CCC(=O)O)ccc2-c2ccc(C)cc2)cc1,-1.7%,?,-16.9%,15.9,/
O=C(CCc1nnc2ccc(NCc3ccc4c(c3)OCO4)nn12)N1CCc2ccccc2C1,/,i,/,/,/
Cc1ccsc1/C=C/C1=NCCCN1C,-2.7%[23.9 µM],/,-10.4%[25.6 µM],-33.3*,-1.4%
COc1ccc(C(=O)NC2CCN(Cc3cccc(-c4ccccc4OC)c3)CC2)cc1,/,/,/,19.9,/
NC(=O)N/N=C/c1ccc([N+](=O)[O-])o1,-3.8%[23.9 µM],/,-10.3%[25.6 µM],-50.0*!,-1.1%[92.2 µM]
CNC(=O)c1cc(C2CC2)nc2c1c(C1CCCN1[S+](=O)([O-])c1cccs1)nn2C (centres undefined),/,/,/,0.7,/
COc1ccc(C2=NS(=O)(=O)N(C)C(C(=O)NCc3ccccc3)=C2)cc1OC,4.4%,i,38.4%,-25.9*,-11.6%
Cc1ccccc1C(=O)NC1CCN(Cc2ccc(-c3ccsc3)cc2)C1 (centres undefined),7.2%,/,4.8%,-2.9,/
COc1cccc(-c2ccc(NC(=O)C3=C(C(=O)O)CCC3)c(F)c2)c1,-9.7%,/,105.4%,-27.4*,?
OC[C@H]1C[C@@H](NCc2cccc3c2OCO3)[C@H](O)[C@@H]1O,1.1%[87.6 µM],i,2.1%[87.6 µM],-26.4*,?
Cc1ccc(-c2ccccc2CN2CCN(C(=O)NC3CCCC3)CC2)cc1Cl,-4.2%[12.5 µM],/,1.9%,-6.3,/
c1cc(CNCCCN2CCCCC2)ccn1,/,i,/,/,/
COc1ccc(-c2nc(C)nc3c2CN(C(C)=O)CC3)cc1,11.3%[87.6 µM],?,3.4%[87.6 µM],12.0,/
CCc1noc(-c2cccn3c(CNC(=O)c4cc(C)cc(C)c4)nnc23)n1,13.7%,?,-5.9%,-1.1,/
Fc1ccc(Nc2nc(-c3cccc(Cl)c3)c3c(n2)-c2ccccc2OC3)c(F)c1,4.8%,?,4.9%,-27.0*,-7.4%
CN(C)c1cc(=O)c2ccnc(N3CCN(c4ccccn4)CC3)c2o1,7.7%[87.6 µM],i,-7.3%[87.6 µM],-26.6*,?
COc1cccc(-c2cnc3[nH]cc(CC(=O)NCc4cccnc4)c3c2)c1,-0.2%[87.6 µM],?,3.6%[87.6 µM],-27.2*,?
COc1ccccc1Nc1ccnc(N2CCC[C@H]2C(=O)NCc2ccc(C(F)(F)F)cc2)n1,-6.5%,/,-6.0%,0.4,/
COc1ccc(-c2ccc(C(=O)N3CCCCC3)cc2)nn1,/,/,/,-51.2*,?
CCCCCNC(=O)c1ccc2c(c1)ncn2-c1cccc(C)c1,-21.5%,?,1.2%,-31.4*,?
Cc1noc2c(NCCN3CCOCC3)cc(-c3ccsc3)nc12,13.4%[87.6 µM],i,-2.9%[87.6 µM],-10.6,/
